# In the library only some 1.8% were active in any assay of this set; here they are far more common.
# Myeloid diff MLP – promotes myeloid progenitor differentiation | calls only at 10 µM | actives 1% (n = 360,000) | ER-HoxA9 myeloid progenitors, lysozyme-GFP differentiation, flow cytometry;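 active means normalized GFP-positive differentiation at or above the plate's own cutoff, the solvent-only control mean plus 3 SD; inconclusive means no clear call, values can overlap the other calls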;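 further: cells exposed to compound for four days before flow analysis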
# ABCB6 inh 2 – inhibitors of human ABC transporter ABCB6. actives 0.19% (n = 360,000). fluorescence ratio to DMSO, % at 10 µM. K562-ABCB6 porphyrin accumulation, flow cytometry, 1 h; active compounds read low. Q9NP58;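 active means fluorescence ratio to DMSO below 75%, the collection mean minus 3 SD; inconclusive means too few cells collected in the well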;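 further: signal is porphyrin accumulated inside mitochondria; 100% equals median channel fluorescence of DMSO control wells; lower ratio means ABCB6 inhibition with less porphyrin fluorescence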
# Target sequence (Q9NP58 whole entry, looked up): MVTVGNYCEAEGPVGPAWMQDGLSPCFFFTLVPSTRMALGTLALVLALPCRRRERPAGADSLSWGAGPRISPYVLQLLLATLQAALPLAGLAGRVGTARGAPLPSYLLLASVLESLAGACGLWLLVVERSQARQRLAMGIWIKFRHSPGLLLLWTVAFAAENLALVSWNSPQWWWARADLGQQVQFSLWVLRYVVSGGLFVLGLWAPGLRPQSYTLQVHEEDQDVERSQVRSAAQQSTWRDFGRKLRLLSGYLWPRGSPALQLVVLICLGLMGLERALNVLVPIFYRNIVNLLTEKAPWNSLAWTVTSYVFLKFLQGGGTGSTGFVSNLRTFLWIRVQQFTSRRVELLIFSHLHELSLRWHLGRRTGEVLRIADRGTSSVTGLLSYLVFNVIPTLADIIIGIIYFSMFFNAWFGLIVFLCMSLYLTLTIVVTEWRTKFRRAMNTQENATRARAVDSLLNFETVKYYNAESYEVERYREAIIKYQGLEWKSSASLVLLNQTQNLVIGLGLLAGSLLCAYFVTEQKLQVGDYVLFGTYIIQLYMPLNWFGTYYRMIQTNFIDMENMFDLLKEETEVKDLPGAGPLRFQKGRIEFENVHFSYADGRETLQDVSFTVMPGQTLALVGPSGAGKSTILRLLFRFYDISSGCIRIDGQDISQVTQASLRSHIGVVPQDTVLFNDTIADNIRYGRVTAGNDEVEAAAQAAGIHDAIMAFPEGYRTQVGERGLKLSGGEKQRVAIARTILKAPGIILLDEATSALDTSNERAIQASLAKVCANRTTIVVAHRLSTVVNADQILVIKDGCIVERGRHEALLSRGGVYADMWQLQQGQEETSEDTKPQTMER
# Granule exo inh – lytic granule exocytosis inhibition; TALL-104 LAMP-1 surface exposure, flow cytometry; cells stimulated with thapsigargin and PMA; actives 0.66% (n = 360,000); inhibition, % at 10 µM;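 active means inhibition above about 55%, limit read from the data; inconclusive means no clear call, values can overlap the other calls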
# ABCB6 inh CP1 – blocks the human ABCB6 transporter; ratio response (% of DMSO), % at 10 µM; K562-ABCB6 porphyrin accumulation, flow cytometry, 1 h; active compounds read low; shares compounds with ABCB6 inh 2; 700 tested, under 10 active;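 active means repeat-averaged ratio response below 75% of DMSO, the collection mean minus 3 SD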;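 further: median porphyrin fluorescence at 575 nm with 488 nm excitation from mitochondria; lower ratio means less porphyrin signal so ABCB6 inhibition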
# Numbers without * were called inactive; i = inactive; u = inconclusive; x = no result shown.
SMILES,Myeloid diff MLP,ABCB6 inh 2,Granule exo inh,ABCB6 inh CP1
CCOC(=O)c1ccc(NC(=O)NC2=NCCS2)cc1,u,90,-5,x
COc1ccc(NC(=O)CN2CCCCCC2)cc1OC,i,73*,4,100
COc1ccc(CC(=O)N/N=C/c2ccc(C)s2)cc1,i,83,-2,x
O=C(CC(c1ccc(F)cc1)c1ccco1)N1CCOCC1 (centres undefined),i,72*,-2,101
Cc1nc2c(F)c(F)c(C(F)(F)F)c(F)c2[nH]1,i,69*,0,101
CC1CCCC(C)N1C(=O)Cn1c(SCC(=O)Nc2ccc3c(c2)OCO3)nc2ccccc21 (centres undefined),i,100,-3,x
CCCCCC(=O)N1C[C@H](n2cc(COC(=O)c3ccccc3)nn2)[C@@H](O)C[C@@H]1c1ccc(OC)cc1,i,93,-1,x
O=C(OCC(=O)N1CCN(c2ccccc2)CC1)c1ccc2ccccc2n1,i,74*,0,99
Cn1c(CN2CCN(C(=O)c3ccccc3)CC2)nc2cc([N+](=O)[O-])ccc21,i,70*,3,95
COc1cc2oc(=O)cc(-c3ccc(-c4ccc(C)cc4)cc3)c2c(OC)c1OC,i,125,1,x
OCCC1CN(CCCc2ccccc2)CCN1Cc1ccccc1 (centres undefined),i,100,0,x
O=C(Nc1ccc(Br)cc1)c1cccnc1N1CCCCC1,i,73*,1,100
O=c1c2ccccc2nc2n1-c1ccccc1CCC2,i,98,0,x
COc1ccc(-c2nc(N)ncc2-c2ccccc2)c(O)c1,i,96,6,x
CN(CCC#N)C(=O)COC(=O)c1ccc(CNS(=O)(=O)c2ccc(F)c(Cl)c2)cc1,i,100,1,x
Cc1csc(=O)n1CCC(=O)N(C)Cc1c(F)cccc1Cl,i,96,0,x
Cn1c(-c2ccccc2)cc(=O)n1-c1ccccc1,i,99,1,x
CN(C)P(=O)(Nc1cccc2ccccc12)Nc1cccc2ccccc12,i,101,-8,x
COCCN(C(=O)COC(=O)CCc1nc2ccccc2s1)c1c(N)n(Cc2ccccc2)c(=O)[nH]c1=O,i,94,-4,x
Cc1ccc(NC(=O)Nc2ccon2)cc1,u,10*,2,99
Cc1cc2ccccn2c1C(=O)c1ccc([N+](=O)[O-])cc1[N+](=O)[O-],i,80,4,x
Cc1cc(C)cc(C(=O)NC(CC(N)=O)c2ccc(N3CCN(C)CC3)c([N+](=O)[O-])c2)c1 (centres undefined),i,99,-4,x
COc1ccc(-n2nc(C(=O)NCC(=O)NCC3COc4ccccc4O3)c3ccccc3c2=O)cc1 (centres undefined),i,93,2,x
CC(C)C[C@H]1COc2cc(N3CC[C@H](O)C3)ccc2S(=O)(=O)N1,i,95,0,x
Cc1cnc(NC(=O)c2sc(Nc3ccccc3)nc2N)o1,i,19*,-5,98
SMILES,Myeloid diff MLP,ABCB6 inh 2,Granule exo inh,ABCB6 inh CP1
O=C(CCNC(=O)c1ccccc1)Nc1ccc(Cl)c(S(=O)(=O)N2CCCCC2)c1,i,98,-2,x
O=C(c1ccc(Cl)cc1)[C@@H]1[C@@H]2C(=O)N(c3cccc4ccccc34)C(=O)[C@@H]2C2c3ccccc3C=NN21 (some centres undefined),i,101,-5,x
S=C(NCC1CCCO1)Nc1cc(Cl)c(Cl)cc1Cl (centres undefined),i,98,8,x
O=C1N=C(N2CCOCC2)S/C1=C/c1ccc(-c2ccc(F)cc2)o1,i,101,8,x
OCC[C@@H]1C[C@@H](O)[C@H](O)[C@]2(OCCCc3ccccc32)O1,i,100,-16,x
COc1ccccc1NS(=O)(=O)c1ccc(C)c(NS(=O)(=O)c2cc(C(=O)O)cc(C)c2C)c1,i,100,4,x
O=C(NC1CC1)c1cc2cc3ccccc3nc2s1,i,96,10,x
O=C(Nc1nc2c(s1)CN(Cc1ccccc1)CC2)C1CCC1,i,99,1,x
Nc1c(C(=O)Nc2cccc(F)c2)nnn1-c1ccc2c(c1)OCCO2,x,112,11,x
COC(=O)c1cc(NC(=O)Cc2coc3cc(OC)ccc23)cc(C(=O)OC)c1,i,94,-1,x
CC(C)OCCCNC(=O)CN1C(=O)/C(=C/c2ccccc2)Sc2ccccc21,i,96,-1,x
CCOc1ccc(-c2cncc3nccn23)cc1,i,65*,0,98
CN(C)S(=O)(=O)c1cccc(COc2ccccc2C(=O)Nc2ccccc2)c1,i,91,3,x
CC(C)NC(=O)N(C)C[C@@H]1OCc2cn(nn2)CCCC(=O)N([C@H](C)CO)C[C@H]1C,i,100,2,x
COc1cc(C2c3cc4c(cc3CC3COC(=O)N32)OCO4)cc(OC)c1OC (centres undefined),x,96,-7,x
S=C(NCc1ccco1)NCC1CCCO1 (centres undefined),i,99,30,x
COc1cccc(NC(=O)C2(C)CCN2C(=O)CCc2ccc(Cl)cc2Cl)c1 (centres undefined),i,96,0,x
O=C(Nc1ccc(-n2nncc2-c2ccco2)cc1)c1cccc(F)c1,i,58*,2,99
O=C1C=C(c2ccc(OC(F)(F)F)cc2)C[C@@H](c2ccc(Cl)cc2)C1,i,74*,1,98
COc1ccc(C(=O)Nc2ccc3oc(-c4cccc(Cl)c4)cc(=O)c3c2O)cc1,i,95,1,x
Cn1nc(-c2ccc(C(=O)Nc3ccc(F)cc3)cc2)c2ccccc2c1=O,i,101,-5,x
CC(C)NC(=O)C1(C)CSCC(=O)N1C1CC1 (centres undefined),i,x,-3,x
O=C1C=C(Nc2ccccc2O)c2ccccc2C1=O,i,166,8,x
COc1cccc(-c2cnc3c(NC=O)cc(-c4ccc(N(C)C)cc4)cn23)c1,i,108,-10,x
COc1cccc(-c2nnc(SCC3CNC(=O)O3)n2-c2ccc(Cl)cc2)c1 (centres undefined),i,67*,2,99
SMILES,Myeloid diff MLP,ABCB6 inh 2,Granule exo inh,ABCB6 inh CP1
Cc1nn(-c2ccccc2)c2sc(C(=O)NNC(=O)COc3cccc4ccccc34)cc12,i,98,7,x
Cc1ccc(N2CCN(C(=O)c3cc(-c4ccc(F)cc4)[nH]c3C)CC2C)cc1 (centres undefined),i,104,17,x
N#CC1=C(N)Oc2cc(N)ccc2C1c1ccc(F)cc1 (centres undefined),i,98,0,x
CCOC(=O)C1=CCN(S(=O)(=O)c2ccccc2)C1c1ccc(Cl)cc1 (centres undefined),i,98,-2,x
COc1ccc(CNS(=O)(=O)NCc2ccccc2F)cc1,i,70*,0,96
O=C(COC(=O)Cc1ccc(Cl)cc1)NCc1cccs1,i,98,2,x
O=C1C(C=Nc2ccccc2)=C(O)c2ccccc21,i,71*,-2,97
COc1ccc(CCNC(=O)CN2C(=O)COc3ccc(S(=O)(=O)N4CCOCC4)cc32)cc1OC,i,97,-2,x

# High-throughput results as filed in PubChem BioAssay.
